Test results from PubChem BioAssay (NCATS).
Values joined by “and” are separate entries in the source; they are usually repeats but may differ in a detail not shown here. Equal values may be shown once. Results filed as inconclusive are left out. Where a call stands in place of a potency, no number is given. Active and inactive are the calls of the source. Unless noted, calls come from the whole dose curve; as a rule, active = well fitted curve in the direction sought with a large enough effect; inconclusive = small, poorly fitted or top-dose-only effect, or another doubt; inactive = no such curve, though single readings can be large; an effect the other way counts as inactive or inconclusive.

Experiments:
[1] = Validation of Assay for Modulators of Lamin A Splicing (AID 1459; active = well fitted curve in the direction sought with a large enough effect in the signal ratio; the % refers to the signal ratio;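 note: cells exposed to compound for two days before reading; ratio rise marks activators and ratio drop marks inhibitors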)
Outline: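 S3 HeLa stably expressing lamin A-EGFP splicing minigene and DsRed2, 600 cells/well in Opti-MEM with 2% FBS, treated 48 h at 37C; laser-scanning cytometry gives GFP/RFP total intensity ratio; ancitabine positive control, 0.5% DMSO vehicle.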

[2] = qHTS Assay for Lipid Storage Modulators (AID 1519; calls by dose curve); details: Drosophila S3 cells, BODIPY lipid droplet/cell ratio, laser cytometry, cells loaded with oleic acid
Outline: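 Cells seeded at 5,000 per well were treated with compounds over a concentration series and loaded with oleic acid (400 uM, as added). Lipid droplet fluorescence (488 nm excitation, 500-530 nm channel) was read by laser-scanning cytometry and normalized to 20 uM Triacsin C.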

[3] = target: DNA repair nuclease/redox regulator APEX1 (Homo sapiens) (UniProt P27695); assay: qHTS Validation Assay for Inhibitors of the Human Apurinic/apyrimidinic Endonuclease 1 (APE1) (AID 1705;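 note: TAMRA fluorescence gain over two minutes as APE1 cuts a quenched THF abasic duplex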)
DNA repair nuclease/redox regulator APEX1 (Homo sapiens), sequence (P27695 whole entry, looked up): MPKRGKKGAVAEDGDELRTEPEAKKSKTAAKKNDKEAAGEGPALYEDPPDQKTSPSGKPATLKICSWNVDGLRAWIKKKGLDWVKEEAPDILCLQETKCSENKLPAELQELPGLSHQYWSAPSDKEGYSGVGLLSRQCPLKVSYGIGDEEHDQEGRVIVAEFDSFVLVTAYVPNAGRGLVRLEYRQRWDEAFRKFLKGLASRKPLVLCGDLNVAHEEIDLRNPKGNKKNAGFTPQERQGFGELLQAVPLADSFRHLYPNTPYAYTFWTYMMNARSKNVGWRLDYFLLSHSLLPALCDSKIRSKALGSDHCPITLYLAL
Outline: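 Fluorogenic double-stranded THF abasic-site substrate (5'-TAMRA/3'-BHQ-2), 50 nM final. Enzyme preincubated with compound 15 min at room temperature, then substrate added. Kinetic fluorescence (ex 525/em 598 nm) read three times at 60 s intervals; activity taken as third-minus-first read difference.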

[4] = Counterscreen for APE1 Inhibitors: Fluorescent Dye Displacement Validation Assay (AID 1707)
Outline: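 Compounds are scored by their ability to displace Thiazole Orange (250 nM) from a 50 nM TAMRA-tagged duplex bearing a tetrahydrofuran abasic site. Buffer is 50 mM Tris-HCl pH7.5, 50mM NaCl, 2 mM MgCl2, 0.01% Tween-20.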

[5] = qHTS for differential inhibitors of proliferation of Plasmodium falciparum line 7G8 (AID 1815);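 note: parasite growth measured after three days of incubation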; note: potency is the fitted concentration of half-maximal effect
[6] = qHTS for differential inhibitors of proliferation of Plasmodium falciparum line GB4 (AID 1816); details: Potency: Plasmodium falciparum GB4 proliferation inhibition;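 note: parasite growth measured after 72 h incubation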; note: potency is the fitted concentration of half-maximal effect
[7] = qHTS for differential inhibitors of proliferation of Plasmodium falciparum line 3D7 (AID 1876); note: potency is the fitted concentration of half-maximal effect
[8] = qHTS for differential inhibitors of proliferation of Plasmodium falciparum line D10 (AID 1877);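 note: parasites grown with compound for 72 h before DNA staining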; note: potency is the fitted concentration of half-maximal effect
[9] = target: Endonuclease 4 (Escherichia coli (strain K12)) (UniProt P0A6C1); assay: Counterscreen for APE1 Inhibitors: qHTS Validation Assay for Inhibitors of Endonuclease IV (AID 1708)
Outline: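 Enzymatic AP-site incision assay using a double-stranded THF substrate labelled with TAMRA and BHQ-2; released fluorescence signals activity. Enzyme 2 nM, substrate 50 nM, 15 min compound preincubation.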

[10] = target: alpha-glucosidase (Oryza sativa, rice) (UniProt Q653V4); assay: Counterscreen for Glucocerebrosidase Inhibitors: qHTS Assay for Rice alpha-Glucosidase at pH 5.0 (AID 997)
Outline: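 Rice alpha-glucosidase (4 nM final) with 400 uM 4-methylumbelliferyl-alpha-D-glucopyranoside in citrate buffer pH 5.0, 20 min at room temperature, stopped at pH 10; fluorescence 365/440 nm, compounds 0.7 nM–77 uM, AC50 from Hill fits.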

[11] = measured here: cell count channel max response
[12] = measured here: lipid channel max response

| SMILES | outcome [1] | activity change, negative = inhibition ([2]; at 57.5 µM (top of the series)) | max response [2, 11] | max response [2, 12] | Potency [3] | outcome [4] | Potency [5] | Potency [6] | Potency [7] | Potency [8] | Potency [9] | outcome [10] | activity change, negative = inhibition ([2]; at 25.7 µM (top of the series)) |
| --- | --- | --- | --- | --- | --- | --- | --- | --- | --- | --- | --- | --- | --- |
| CC(C)COCC(CN(Cc1ccccc1)c1ccccc1)N1CCCC1 (stereo unspecified) | inactive | 2.08% (inactive) | 20% | 26.2% | inactive | inactive | inactive | inactive | inactive | inactive | – | – | – |
| CCCN1C[C@H](CSC)C[C@@H]2c3cccc4[nH]cc(c34)C[C@H]21 | inactive | – | – | – | inactive | inactive | 11.2 µM (active) | 5.62 µM (active) | 11.2 µM (active) | 11.2 µM (active) | inactive | – | – |
| COCCOC(=O)C1=C(C)NC(C)=C(C(=O)OC(C)C)C1c1cccc([N+](=O)[O-])c1 (stereo unspecified) | inactive | 10.8% (inactive) and 3.42% (inactive) | 12.3% and 59.2% | 26.9% and 56.5% | inactive | inactive | 4.47 µM (active) | 10 µM (active) | 7.94 µM (active) | 12.6 µM (active) | – | – | – |
| CC1=C(C)C(=O)C(CCCCC#CCCCC#CCO)=C(C)C1=O | inactive | 1.13% (inactive) | -22.7% | -21.4% | – | inactive | 2.24 µM (active) | 2.51 µM (active) | 8.91 µM (active) | 14.1 µM (active) | – | inactive | – |
| COCCc1ccc(OCC(O)CNC(C)C)cc1 (stereo unspecified) | inactive | 2.43% (inactive) | -17.2% | -15.7% | inactive | inactive | inactive | – | inactive | inactive | – | – | – |
| COc1cc(Cc2cnc(N)nc2N)cc(OC)c1OC | inactive | – | -1.95% | -5.27% | inactive | inactive | – | – | – | – | inactive | inactive | -1.74% (inactive) |
| c1ccc2c(c1)CCCC2C1=NCCN1 (stereo unspecified) | inactive | 9.7% (inactive) and 1.83% (inactive) | 6.5% and -25.5% | 18.8% and -24.9% | inactive | inactive | inactive | – | inactive | inactive | inactive | – | – |
| CCN(CC)CCOCCOC(=O)C1(c2ccccc2)CCCC1 | inactive | -1.81% (inactive) and 10.4% (inactive) and -0.577% (inactive) | – | – | inactive | inactive | 3.16 µM (active) | – | – | – | – | inactive | -7.98% (inactive) |
| CCOC(=O)C1=C(C)NC(C)=C(C(=O)OC)C1c1cccc([N+](=O)[O-])c1 (stereo unspecified) | inactive | 1.63% (inactive) | -3.59% | -4.4% | inactive | inactive | 11.2 µM (active) | 12.6 µM (active) | 8.91 µM (active) | 12.6 µM (active) | inactive | – | – |
| CCCCNc1ccc(C(=O)OCCN(C)C)cc1 | inactive | 14.3% (inactive) | -0.19% and 24.9% | 3.57% and 43.3% | inactive | inactive | inactive | – | – | – | – | inactive | 3.23% (inactive) |
| C#CCN(C)CCCOc1ccc(Cl)cc1Cl | inactive | – | -6.58% | -5.76% | inactive | inactive | – | – | inactive | inactive | – | inactive | -0.841% (inactive) |
| CNCCC(Oc1ccccc1OC)c1ccccc1 (stereo unspecified) | inactive | – | – | – | inactive | inactive | 3.55 µM (active) | – | – | inactive | inactive | – | – |
| CC1=NS(=O)(=O)c2cc(Cl)ccc2N1 | – | 14.6% (inactive) | 8.52% and 9.84% | 14.7% and 27.6% | inactive | inactive | inactive | inactive | inactive | inactive | inactive | inactive | 4.02% (inactive) |
| CCc1c(C)[nH]c2c1C(=O)C(CN1CCOCC1)CC2 (stereo unspecified) | inactive | – | – | – | inactive | inactive | inactive | inactive | inactive | inactive | – | inactive | – |
| CC(C)NNC(=O)c1ccncc1 | – | 6.45% (inactive) and -0.103% (inactive) | 4.18% and 16.8% and -20.6% | 1.65% and 27.2% and -21.8% | inactive | inactive | inactive | inactive | inactive | inactive | inactive | inactive | -0.171% (inactive) |
| CN1CCN(C2=Nc3ccccc3Oc3ccc(Cl)cc32)CC1 | – | 10% (inactive) and 2.23% (inactive) | 14.9% and 0.863% and -23% | 7.38% and 8.12% and -19.5% | inactive | inactive | 7.08 µM (active) | 11.2 µM (active) | 12.6 µM (active) | 11.2 µM (active) | inactive | inactive | -4.84% (inactive) |
| CCCCCCCC/C=C\CCCCCCCC(=O)NCc1ccc(O)c(OC)c1 | – | -24.2% (inactive) | 15.7% | -12.6% | – | – | – | – | – | – | – | – | – |
| O=C(O)CCCCCCCC(=O)O | inactive | – | – | – | inactive | inactive | inactive | inactive | inactive | inactive | – | inactive | – |
| CCn1cc(C(=O)O)c(=O)c2cc3c(cc21)OCO3 | – | 2.77% (inactive) | 12% and 70.6% | 10.4% and 75.7% | – | inactive | – | – | – | inactive | inactive | inactive | -1.05% (inactive) |
| CN(C)CCN(Cc1cccs1)c1ccccn1 | – | 3.3% (inactive) | 2.28% and 15.7% | 3.57% and 22% | inactive | inactive | – | 5.62 µM (active) | inactive | inactive | inactive | inactive | 0.542% (inactive) |
